Laboratory results as given in PubChem BioAssay (EPA / NIEHS).
Where “and” joins values, the source holds several entries; their conditions need not be identical. Equal entries are not always repeated. Some structures have more than one record in an assay (separate samples or runs), and their calls can disagree. Calls of active or inactive are those of the source. Rule for the calls: active = hit-call score of the fitted dose curve at least 0.9, where 1 is the maximum; inactive = score below 0.9.

Each molecule was assayed on Collagen III, COL3A1 (gene 1281) (assay: BSK_hDFCGF_CollagenIII: BioMAP Diversity Plus: hDFCGF Assay for Collagen III Biomarker Activity (AID 2283056)). Settings: primary human foreskin fibroblasts; actives raise or lower the signal.
Protocol: BSK_hDFCGF is a cell-based, multiplexed-readout assay that uses foreskin fibroblast, a human skin primary cell, with measurements taken at 24 hours after chemical dosing in a 96-well plate.BSK_hDFCGF_CollagenIII is an assay component measured in the BSK_hDFCGF assay. It measures Collagen antibody related to regulation of gene expression using ELISA technology.Data from the assay component BSK_hDFCGF_CollagenIII was analyzed into 1 assay endpoint. This assay endpoint, BSK_hDFCGF_CollagenIII, was analyzed with bidirectional fitting relative to DMSO as the negative control and baseline of activity. Using a type of binding reporter, gain or loss-of-signal activity can be used to understand changes in the signaling as they relate to the gene COL3A1. Furthermore, this assay endpoint can be referred to as a primary readout, because this assay has produced multiple assay endpoints where this one serves a signaling function. To generalize the intended target to other relatable targets, this assay endpoint is annotated to the cell adhesion molecules intended target family, where the subfamily is collagen.
The levels of cell surface (or secreted, indicated by the prefix "s") biomarker endpoints were measured by ELISA. Overt cytotoxicity to cells in confluent adherent cultures (all systems other than the BT system) was assessed by measuring total protein levels using sulforhodamine B (SRB) staining in parallel cultures at the time of biomarker measurements, indicated as SRB endpoints. For proliferation assays for adherent cell types, individual cell types are cultured at sub-confluence and relative cell numbers quantified by SRB staining at time points optimized for each system (48 h: 3C and CASM3C systems; 72 h: BT and HDF3CGF systems; 96 h: SAg system). SRB was performed by staining cells with 0.1% SRB after fixation with 10% TCA and reading wells at 560 nm.Viability and proliferation of PBMC (T cells) was quantified by Alamar Blue reduction for the SAg and BT systems. For PBMC viability (referred to as PBMC Cytotoxicity within the assay endpoint names), cells were plated (75,000/well in a 96-well plate) and then chemical samples added for 1 h before addition of activators, SEB and TSST-1 (20 ng/mL final concentration each). Cells were incubated for 90 h. Then, Alamar Blue (20 uL/well) (Invitrogen, Cat DAL1100) was added for 6 h, and the plates were read with a fluorescence microplate reader at 546/580 nm (excitation/emission). For PBMC proliferation, cells were plated and activated as above but incubated for only 16 h prior to addition of Alamar Blue. Plates were read after 6 h.

| Structure (SMILES) | AC50 | outcome |
| --- | --- | --- |
| C=CC(=O)OCCCCCCOC(=O)C=C | 7.72 µM (active) |  |
| CC=C(C)C=CC=C(C)C |  | inactive |
| c1ccc(Nc2cccc3ccccc23)cc1 | 17.3 µM (active) and 13.9 µM (active) |  |
| O=C1CCCCCCCCCCCN1 |  | inactive |
| Oc1ccccc1Cc1ccccc1O |  | inactive |
| CCNc1nc(NC(C)(C)C)nc(OC)n1 |  | inactive |
| CC1=CC=C(C(C)C)CC1 |  | inactive |
| COc1ccc(C(=O)/C(Br)=C\C(=O)O)cc1 | 13.6 µM (active) | inactive |
| CCCCCCCCCCCC(C)=O |  | inactive |
| COC(OC)(C(=O)c1ccccc1)c1ccccc1 |  | inactive |
| C1CNCCN1 |  | inactive |
| CCCC(C)C(=O)OCC (stereo not given) |  | inactive |
| C=CC(=O)OCC(C)OCC(C)OCC(C)OC(=O)C=C (stereo not given) | 35.7 µM (active) |  |
| C[N+](C)(C)CCCNS(=O)(=O)C(F)(F)C(F)(F)C(F)(F)C(F)(F)C(F)(F)C(F)(F)C(F)(F)C(F)(F)F | 11.4 µM (active) and 5.3 µM (active) |  |
| CCc1cccc(C)c1N(C(=O)CS(=O)(=O)O)C(C)COC (stereo not given) |  | inactive |
| CCOC(=O)C1=NOC(c2ccccc2)(c2ccccc2)C1 |  | inactive |
| O=C1CCCCCCCCCCC1 |  | inactive |
| CC1(C)CC(O)CC(C)(C)N1[O] |  | inactive |
| C=CC(=O)NCOCCCC |  | inactive |
| CC(C)c1cccc(C(C)C)c1N |  | inactive |

| Structure (SMILES) | AC50 | outcome |
| --- | --- | --- |
| C=CC(=O)NC(C)(C)C |  | inactive |
| COc1ccc(C(=O)c2ccccc2)c(O)c1 |  | inactive |
| CC/C=C\C/C=C\C/C=C\CCCCCCCC(=O)OC | 5.53 µM (active) |  |
| CC(CCC(=O)O)(c1ccc(O)cc1)c1ccc(O)cc1 |  | inactive |
| C=CCCCCCCCCC=O |  | inactive |
| Oc1ccc(/C=C/c2cc(O)cc(O)c2)cc1 |  | inactive |
| CC=C(C)C(C)=O | 3.97 µM (active) |  |
| CC/C=C\CCOC(=O)c1ccccc1O | 11.8 µM (active) |  |
| Nc1ccc(C(=O)O)cc1 |  | inactive |
| O=C(Oc1ccccc1)c1ccccc1C(=O)Oc1ccccc1 | 11.5 µM (active) |  |
| Nc1nc(N)nc(-c2ccccc2)n1 |  | inactive |
| O=C(O)C(F)(F)C(F)(F)C(F)(F)C(F)(F)C(=O)O |  | inactive |
| CCCCCC1=CCCC1=O |  | inactive |
| CC(C)[N+](C)(CCOC(=O)C1c2ccccc2Oc2ccccc21)C(C)C |  | inactive |
| c1ccc2sc(SSN3CCOCC3)nc2c1 |  | inactive |
| CCC1(C)C(=O)N(Cl)C(=O)N1Cl (stereo not given) |  | inactive |
| c1ccc2c(c1)[nH]c1ccccc12 |  | inactive |
| Nc1cccc(N)n1 |  | inactive |
| Cc1c(O)cccc1O |  | inactive |
